# Laboratory results published in PubChem BioAssay (EPA / NIEHS).
# The source made the active and inactive calls. How the source made its calls: active means hit-call score of the fitted dose curve at least 0.9, where 1 is the maximum; inactive means score below 0.9.
# Key:
# [1] = APR_HepG2_CellCycleArrest_24hr: Apredica 24-hour HepG2 Assay for Cell Cycle Arrest (AID 2282905); details: imaging, actives raise or lower the signal;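 further: cell cycle arrest scored as ratio of 2N to 4N nuclear DNA content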
# In short: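 Step one: dose HepG2 with test compounds, 0.39–200 uM, 0.5% DMSO, 24 hr. Step two: fix, permeabilize, stain nuclei with Hoechst 33342. Step three: image six fields per well at 20x, quantify DNA content, fit bidirectionally relative to DMSO.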
# [2] = APR_HepG2_NuclearSize_24hr: Apredica 24-hour HepG2 Assay for Nuclear Size (AID 2282907); details: high-content imaging, actives raise or lower the signal
# In short: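 After fixation and permeabilization, 24-hr-treated HepG2 cells were stained with Hoechst 33342 and imaged on an ArrayScan (20x). Doses spanned 0.39–200 uM in duplicate. Nuclear diameter changes in either direction were fitted relative to 0.5% DMSO controls.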
# [3] = APR_HepG2_CellLoss_24hr: Apredica 24-hour HepG2 Assay for Cell Loss (AID 2282908); details: high-content imaging;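 on AC50: fit in both directions so a hit may be cell loss or gain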
# In short: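 Duplicate wells received compound at ten concentrations (0.39–200 uM; final DMSO 0.5% v/v). After fixation with formaldehyde, nuclei stained with Hoechst 33342 were imaged at 20x. Loss or gain of cell count was fitted relative to DMSO controls.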
# [4] = APR_HepG2_MicrotubuleCSK_24hr: Apredica 24-hour HepG2 Assay for Microtubule CSK Stabilty (AID 2282909); details: HepG2 microtubule cytoskeleton imaging, actives raise or lower the signal
# In short: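 Microtubule stability is scored from tubulin immunofluorescence in fixed HepG2 cells imaged at 20x. Cells receive ten compound concentrations up to 200 uM for 24 h; taxol and DMSO serve as positive and negative controls.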
# [5] = APR_HepG2_MitoticArrest_24hr: Apredica 24-hour HepG2 Assay for Mitotic Arrest (AID 2282910); details: high-content imaging, actives raise or lower the signal
# In short: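 High-content imaging of fixed HepG2 cells labeled with Hoechst 33342 and anti-phospho-histone H3, after 24 h treatment. Ten concentrations 0.39 to 200 uM in duplicate, final DMSO 0.5%; changes fitted both directions relative to DMSO.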
# [6] = APR_HepG2_MitoMembPot_24hr: Apredica 24-hour HepG2 Assay for Mitochondrial Membrane Potential (AID 2282911); details: imaging, actives raise or lower the signal
# In short: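 Mitochondrial dye uptake (MitoTracker Red CMXRos, 250 nM, 30 min pre-fixation) in HepG2 after 24 hr compound exposure, 0.39–200 uM; ArrayScan images at 20x, activity fitted in both directions relative to DMSO.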
# [7] = APR_HepG2_MitoMass_24hr: Apredica 24-hour HepG2 Assay for Mitochondrial Mass (AID 2282912); details: high-content imaging, actives raise or lower the signal
# In short: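 Readout: fluorescence of MitoTracker Red CMXRos (250 nM, added 30 min pre-fixation) in fixed HepG2 cells imaged by HCS. Exposure lasted 24 hr at 0.39–200 uM; increases and decreases were both fitted relative to DMSO.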
# [8] = APR_HepG2_p53Act_24hr: Apredica 24-hour HepG2 Assay for p53 Activation (AID 2282913); details: high-content imaging, actives raise or lower the signal;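 further: p53 protein immunofluorescence averaged per cell in HepG2 with Hoechst nuclei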
# In short: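 Following 24 hr dosing of HepG2 at 0.39–200 uM, the cells undergo formaldehyde fixation, Triton permeabilization and multiplexed antibody labeling that includes p53 (Cy5). Signal from the imaging is referenced to DMSO solvent controls.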
# [9] = APR_HepG2_CellCycleArrest_72hr: Apredica 72-hour HepG2 Assay for Cell Cycle Arrest (AID 2282914); details: high-content imaging, actives raise or lower the signal
# In short: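 Using multiplexed high-content imaging, HepG2 nuclei stained with Hoechst 33342 (2 ug/mL) were analysed for DNA content after fixation and permeabilization. Treatment lasted 72 hr across 0.39–200 uM in duplicate with final DMSO 0.5% v/v; DMSO served as negative control.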
# [10] = APR_HepG2_CellLoss_72hr: Apredica 72-hour HepG2 Assay for Cell Loss (AID 2282915); details: high-content imaging
# In short: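 Cell number comes from Hoechst 33342-labelled nuclei, imaged at 20x after 3.7% formaldehyde fixation. Dosing was 0.39–200 uM, ten concentrations in duplicate, 0.5% DMSO final, for 72 h. Bidirectional fit relative to DMSO baseline.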
structure (smiles),measurement,setting,value
CCCCOC(=O)c1ccccc1C(=O)OCc1ccccc1,outcome,[1],inactive
same,outcome,[2],inactive
same,AC50,[3],48.5 µM (active)
same,outcome,[4],inactive
same,outcome,[5],inactive
same,outcome,[6],inactive
same,outcome,[7],inactive
same,outcome,[8],inactive
same,AC50,[9],92.5 µM (active)
same,AC50,[10],60.3 µM (active)
c1ccc(C2CO2)cc1 (stereo not given),outcome,[1],inactive
same,outcome,[2],inactive
same,outcome,[3],inactive
same,outcome,[4],inactive
same,outcome,[5],inactive
same,outcome,[6],inactive
same,outcome,[7],inactive
same,outcome,[8],inactive
same,outcome,[9],inactive
same,outcome,[10],inactive
CC(C)COC(=O)c1ccccc1C(=O)OCC(C)C,AC50,[1],85.7 µM (active)
same,outcome,[2],inactive
same,AC50,[3],87 µM (active)
same,outcome,[4],inactive
same,outcome,[5],inactive
same,AC50,[6],53.7 µM (active)
same,AC50,[7],108 µM (active)
same,AC50,[9],76.2 µM (active)
same,AC50,[10],63.2 µM (active)
C[C@]12C=CC3=C4CCC(=O)C=C4CC[C@H]3[C@@H]1CC[C@@H]2O,outcome,[1],inactive
same,outcome,[2],inactive
same,AC50,[3],26.1 µM (active)
same,outcome,[4],inactive
same,AC50,[5],32.7 µM (active)
same,outcome,[6],inactive
same,outcome,[7],inactive
same,outcome,[9],inactive
same,AC50,[10],21.7 µM (active)
OCCOCCO,outcome,[1],inactive
same,outcome,[2],inactive
same,outcome,[3],inactive
same,outcome,[4],inactive
same,outcome,[5],inactive
same,outcome,[6],inactive
same,outcome,[7],inactive
same,outcome,[9],inactive
same,outcome,[10],inactive
O=C(Nc1ccccc1)c1ccccc1I,AC50,[1],49.7 µM (active)
same,outcome,[2],inactive
same,outcome,[3],inactive
same,outcome,[4],inactive
same,outcome,[5],inactive
same,outcome,[6],inactive
same,outcome,[7],inactive
same,outcome,[9],inactive
same,AC50,[10],61.8 µM (active)
CN(C)C(=O)Nc1ccc(Cl)cc1,outcome,[1],inactive
same,outcome,[2],inactive
same,outcome,[3],inactive
same,outcome,[4],inactive
same,outcome,[5],inactive
same,outcome,[6],inactive
same,outcome,[7],inactive
same,outcome,[8],inactive
same,outcome,[9],inactive
same,outcome,[10],inactive
Cc1ccc(N=C=O)cc1N=C=O,outcome,[1],inactive
same,outcome,[2],inactive
same,outcome,[3],inactive
same,outcome,[4],inactive
same,outcome,[5],inactive
same,outcome,[6],inactive
same,outcome,[7],inactive
same,outcome,[8],inactive
same,outcome,[9],inactive
same,outcome,[10],inactive
N#CC(Br)(Br)C(N)=O,outcome,[1],inactive
same,outcome,[2],inactive
same,outcome,[3],inactive
same,outcome,[4],inactive
same,outcome,[5],inactive
same,outcome,[6],inactive
same,outcome,[7],inactive
same,outcome,[8],inactive
same,outcome,[9],inactive
same,outcome,[10],inactive
CN(C)[C@@H]1C(=O)C(C(N)=O)=C(O)[C@@]2(O)C(=O)C3=C(O)c4c(O)cccc4[C@@](C)(O)[C@H]3C[C@@H]12,outcome,[1],inactive
same,outcome,[2],inactive
same,outcome,[3],inactive
same,outcome,[4],inactive
same,outcome,[5],inactive
same,outcome,[6],inactive
same,outcome,[7],inactive
same,outcome,[8],inactive
same,outcome,[9],inactive
same,outcome,[10],inactive
O=C(N[C@H](c1ccccc1)[C@@H]1CN2CCC1CC2)c1c(Cl)ccc(C(F)(F)F)c1Cl,AC50,[1],60.8 µM (active)
same,AC50,[2],88.8 µM (active)
same,AC50,[3],120 µM (active)
same,outcome,[4],inactive
same,AC50,[5],78.7 µM (active)
same,outcome,[6],inactive
same,outcome,[7],inactive
same,AC50,[8],101 µM (active)
same,AC50,[9],30.6 µM (active)
same,AC50,[10],64 µM (active)
CCC12COCN1COC2,AC50,[1],45.1 µM (active)
same,outcome,[2],inactive
same,outcome,[3],inactive
same,outcome,[4],inactive
same,AC50,[5],93.6 µM (active)
same,outcome,[6],inactive
same,outcome,[7],inactive
same,AC50,[8],86 µM (active)
same,outcome,[9],inactive
same,outcome,[10],inactive
CCCCCCCCOC(=O)c1ccc(C(=O)OCCCCCCCC)c(C(=O)OCCCCCCCC)c1,outcome,[1],inactive
same,outcome,[2],inactive
same,outcome,[3],inactive
same,outcome,[4],inactive
same,outcome,[5],inactive
same,outcome,[6],inactive
same,outcome,[7],inactive
same,outcome,[8],inactive
same,outcome,[9],inactive
same,outcome,[10],inactive
CC(C)N(Cc1ccccc1)C(=O)C(C)(C)C,outcome,[1],inactive
same,outcome,[2],inactive
same,outcome,[3],inactive
same,outcome,[4],inactive
same,outcome,[5],inactive
same,outcome,[6],inactive
same,outcome,[7],inactive
same,outcome,[8],inactive
same,outcome,[9],inactive
same,outcome,[10],inactive
Cn1cc(-c2ccccc2)c(=O)c(-c2cccc(C(F)(F)F)c2)c1,AC50,[1],57.4 µM (active)
same,outcome,[2],inactive
same,outcome,[3],inactive
same,outcome,[4],inactive
same,outcome,[5],inactive
same,outcome,[6],inactive
same,outcome,[7],inactive
same,outcome,[8],inactive
same,AC50,[9],107 µM (active)
same,AC50,[10],64.3 µM (active)
CCCSC(=O)N(CCC)CCC,outcome,[1],inactive
same,outcome,[2],inactive
same,outcome,[3],inactive
same,outcome,[4],inactive
same,outcome,[5],inactive
same,outcome,[6],inactive
same,outcome,[7],inactive
same,outcome,[8],inactive
same,outcome,[9],inactive
same,outcome,[10],inactive
c1ccc(NNc2ccccc2)cc1,outcome,[1],inactive
same,outcome,[2],inactive
same,outcome,[3],inactive
same,outcome,[4],inactive
same,outcome,[5],inactive
same,outcome,[6],inactive
same,outcome,[7],inactive
same,AC50,[8],110 µM (active)
same,AC50,[9],104 µM (active)
same,AC50,[10],97.9 µM (active)
N#CC(Br)Br,outcome,[1],inactive
same,outcome,[2],inactive
same,AC50,[3],115 µM (active)
same,AC50,[4],169 µM (active)
same,AC50,[5],45.4 µM (active)
same,outcome,[6],inactive
same,AC50,[7],86.6 µM (active)
same,outcome,[9],inactive
same,AC50,[10],96.9 µM (active)
O=Cc1ccco1,outcome,[1],inactive
same,outcome,[2],inactive
same,outcome,[3],inactive
same,outcome,[4],inactive
same,outcome,[5],inactive
same,outcome,[6],inactive
same,outcome,[7],inactive
same,outcome,[8],inactive
same,outcome,[9],inactive
same,outcome,[10],inactive
[O-][Cl+]O,outcome,[1],inactive
same,outcome,[2],inactive
same,AC50,[3],70.7 µM (active)
same,AC50,[4],73.3 µM (active)
same,AC50,[5],93.6 µM (active)
same,AC50,[6],62.5 µM (active)
same,outcome,[7],inactive
same,outcome,[8],inactive
same,outcome,[9],inactive
same,AC50,[10],97.5 µM (active)
Cc1cccc(N)c1N,outcome,[1],inactive
same,outcome,[2],inactive
same,outcome,[3],inactive
same,outcome,[4],inactive
same,outcome,[5],inactive
same,AC50,[6],99.9 µM (active)
same,outcome,[7],inactive
same,outcome,[8],inactive
same,AC50,[9],7.98 µM (active)
same,AC50,[10],14.1 µM (active)
